{
  "source": "the supplement of paper PMC9023506",
  "note": "Counter-ions that a name gives are not always drawn.",
  "data": [
    {"test_system": "Danio rerio larvae (5 dpf)", "assay": "startle response to 20-s acoustic pulses, difference vs DMSO (percentage points (treated minus DMSO)); higher = more of the behaviour than the DMSO vehicle control", "details": "10 µM; exposure time: 3 h pre-incubation + 3 h imaging", "description": "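5-dpf wild-type zebrafish larvae were imaged in 96-well plates. They were treated with 190 Tocris FDA-approved drugs at 10 µM (1 µl/ml DMSO) for 3 h before and 3 h during imaging at 28.5 °C, 48 larvae per drug. Automated image analysis gave % time moving and optomotor responses. Values are drug group mean minus DMSO vehicle mean (n=844), in percentage points, for 10 behaviours.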", "values": [
      {"smiles": "CCOC(=O)[C@H](CCc1ccccc1)N[C@@H](C)C(=O)N1[C@H](C(=O)O)C[C@@H]2CCC[C@@H]21", "note": "[Ramipril]", "startle response to 20-s acoustic pulses": -1.54},
      {"smiles": "CCCCCCCCc1ccc(CCC(N)(CO)CO)cc1", "startle response to 20-s acoustic pulses": -1.81},
      {"smiles": "CCCCNc1cc(C(=O)O)cc(S(N)(=O)=O)c1Oc1ccccc1", "note": "[Bumetanide]", "startle response to 20-s acoustic pulses": 3.98},
      {"smiles": "CN1CCN(CCCN2c3ccccc3Sc3ccc(Cl)cc32)CC1", "note": "[Prochlorperazine dimaleate]", "startle response to 20-s acoustic pulses": -7.34},
      {"smiles": "CCOC(=O)C1=C(C)NC(C)=C(C(=O)OC)C1c1cccc(Cl)c1Cl", "note": "(stereo not given) [Felodipine]", "startle response to 20-s acoustic pulses": 9.85},
      {"smiles": "C[C@H](Cc1cc2c(c(C(N)=O)c1)N(CCCO)CC2)NCCOc1ccccc1OCC(F)(F)F", "note": "[Silodosin]", "startle response to 20-s acoustic pulses": 2.96},
      {"smiles": "Cc1ccc(N(CC2=NCCN2)c2cccc(O)c2)cc1", "note": "[Phentolamine Mesylate]", "startle response to 20-s acoustic pulses": -1.56},
      {"smiles": "Nc1ncn([C@H]2C[C@H](O)[C@@H](CO)O2)c(=O)n1", "note": "[Decitabine]", "startle response to 20-s acoustic pulses": -0.522},
      {"smiles": "Cc1nc(-c2ccc(OCC(C)C)c(C#N)c2)sc1C(=O)O", "note": "[Febuxostat]", "startle response to 20-s acoustic pulses": 2.71},
      {"smiles": "C[C@]12CCC(=O)C=C1CC[C@@H]1[C@@H]2[C@@H](O)C[C@@]2(C)[C@H]1CC[C@]2(O)C(=O)CO", "note": "[Hydrocortisone]", "startle response to 20-s acoustic pulses": 0.897},
      {"smiles": "C[C@@H](O[C@H]1OCCN(Cc2n[nH]c(=O)[nH]2)[C@H]1c1ccc(F)cc1)c1cc(C(F)(F)F)cc(C(F)(F)F)c1", "note": "[Aprepitant]", "startle response to 20-s acoustic pulses": -6.92},
      {"smiles": "O=C1CCc2cc(OCCCCc3nnnn3C3CCCCC3)ccc2N1", "note": "[Cilostazol]", "startle response to 20-s acoustic pulses": 2.19},
      {"smiles": "COc1cc(N)c(Cl)cc1C(=O)NC1CCN(CCCOc2ccc(F)cc2)CC1OC", "note": "(stereo not given) [Cisapride]", "startle response to 20-s acoustic pulses": -0.377},
      {"smiles": "Cc1c(-c2ccc(O)cc2)n(Cc2ccc(OCCN3CCCCCC3)cc2)c2ccc(O)cc12", "note": "[Bazedoxifene acetate]", "startle response to 20-s acoustic pulses": -4.17},
      {"smiles": "CC(C)c1nc(CN(C)C(=O)N[C@H](C(=O)N[C@@H](Cc2ccccc2)C[C@H](O)[C@H](Cc2ccccc2)NC(=O)OCc2cncs2)C(C)C)cs1", "note": "[Ritonavir]", "startle response to 20-s acoustic pulses": 1.92},
      {"smiles": "CCCCc1nc(Cl)c(CO)n1Cc1ccc(-c2ccccc2-c2nnn[nH]2)cc1", "note": "[Losartan potassium]", "startle response to 20-s acoustic pulses": -0.252},
      {"smiles": "O=c1n(CCCN2CCN(c3cccc(Cl)c3)CC2)nc2ccccn12", "note": "[Trazodone hydrochloride]", "startle response to 20-s acoustic pulses": 2.64},
      {"smiles": "CN1CCN2c3ncccc3Cc3ccccc3C2C1", "note": "(stereo not given) [Mirtazapine]", "startle response to 20-s acoustic pulses": -5.94},
      {"smiles": "OC(CNCC(O)C1CCc2cc(F)ccc2O1)C1CCc2cc(F)ccc2O1", "note": "(stereo not given) [Nebivolol hydrochloride]", "startle response to 20-s acoustic pulses": -6.21},
      {"smiles": "Nc1nc2[nH]cc(CCc3ccc(C(=O)N[C@@H](CCC(=O)O)C(=O)O)cc3)c2c(=O)[nH]1", "note": "[Pemetrexed]", "startle response to 20-s acoustic pulses": -4.56},
      {"smiles": "N#Cc1ccc(C(c2ccc(C#N)cc2)n2cncn2)cc1", "note": "[Letrozole]", "startle response to 20-s acoustic pulses": 5.37},
      {"smiles": "CC[C@H]1OC(=O)[C@H](C)[C@@H](O[C@H]2C[C@@](C)(OC)[C@@H](O)[C@H](C)O2)[C@H](C)[C@@H](O[C@@H]2O[C@H](C)C[C@H](N(C)C)[C@H]2O)[C@](C)(O)C[C@@H](C)CN(C)[C@H](C)[C@@H](O)[C@]1(C)O", "note": "[Azithromycin]", "startle response to 20-s acoustic pulses": 2.64},
      {"smiles": "CC(c1cc2ccccc2s1)N(O)C(N)=O", "note": "(stereo not given) [Zileuton]", "startle response to 20-s acoustic pulses": -2.9},
      {"smiles": "COc1c(C)c2c(c(O)c1C/C=C(\\C)CCC(=O)OCCN1CCOCC1)C(=O)OC2", "note": "[Mycophenolate mofetil]", "startle response to 20-s acoustic pulses": 3.73},
      {"smiles": "CC1CNc2c(cccc2S(=O)(=O)N[C@@H](CCCNC(=N)N)C(=O)N2CC[C@@H](C)C[C@@H]2C(=O)O)C1", "note": "(stereo not given in full) [Argatroban]", "startle response to 20-s acoustic pulses": 2.94},
      {"smiles": "CC(=O)Oc1ccccc1C(=O)O", "note": "[Aspirin]", "startle response to 20-s acoustic pulses": -4.27},
      {"smiles": "CCOc1ccccc1OCCN[C@H](C)Cc1ccc(OC)c(S(N)(=O)=O)c1", "note": "[Tamsulosin hydrochloride]", "startle response to 20-s acoustic pulses": 3.87},
      {"smiles": "COc1ccc(Cl)cc1C(=O)NCCc1ccc(S(=O)(=O)NC(=O)NC2CCCCC2)cc1", "note": "[Glibenclamide]", "startle response to 20-s acoustic pulses": 6.49},
      {"smiles": "CCOC(=O)c1ncn2c1CN(C)C(=O)c1cc(F)ccc1-2", "note": "[Flumazenil]", "startle response to 20-s acoustic pulses": -1.57},
      {"smiles": "Cc1ccc(-c2cc(C(F)(F)F)nn2-c2ccc(S(N)(=O)=O)cc2)cc1", "note": "[Celecoxib]", "startle response to 20-s acoustic pulses": -6.81},
      {"smiles": "CN1CCC[C@@H]1Cc1c[nH]c2ccc(CCS(=O)(=O)c3ccccc3)cc12", "note": "[Eletriptan hydrobromide]", "startle response to 20-s acoustic pulses": 1.42},
      {"smiles": "COC(=O)C1=C(C)NC(C)=C(C(=O)OC(C)C)C1c1cccc2nonc12", "note": "(stereo not given) [Isradipine]", "startle response to 20-s acoustic pulses": -10.3},
      {"smiles": "CC1=Nc2ccc(Cl)cc2S(=O)(=O)N1", "note": "[Diazoxide]", "startle response to 20-s acoustic pulses": -3.68},
      {"smiles": "O=C(O)C[C@H](O)C[C@H](O)/C=C/c1c(C2CC2)nc2ccccc2c1-c1ccc(F)cc1", "note": "[Pitavastatin calcium]", "startle response to 20-s acoustic pulses": 1.52},
      {"smiles": "CNS(=O)(=O)Cc1ccc2[nH]cc(CCN(C)C)c2c1", "note": "[Sumatriptan succinate]", "startle response to 20-s acoustic pulses": 3.19},
      {"smiles": "C[C@@H]1C[C@H]2[C@@H]3CCC4=CC(=O)C=C[C@]4(C)[C@@]3(F)[C@@H](O)C[C@]2(C)[C@@]1(O)C(=O)CO", "note": "[Dexamethasone]", "startle response to 20-s acoustic pulses": -1.79},
      {"smiles": "CCCCC1=NC2(CCCC2)C(=O)N1Cc1ccc(-c2ccccc2-c2nnn[nH]2)cc1", "note": "[Irbesartan]", "startle response to 20-s acoustic pulses": 1.39},
      {"smiles": "C=C1[C@H](CO)[C@@H](O)C[C@@H]1n1cnc2c(=O)[nH]c(N)nc21", "note": "[Entecavir]", "startle response to 20-s acoustic pulses": 3.11},
      {"smiles": "NC(=O)N1c2ccccc2C=Cc2ccccc21", "note": "[Carbamazepine]", "startle response to 20-s acoustic pulses": 2.54},
      {"smiles": "CC(C)(C(=O)O)c1ccc(C(O)CCCN2CCC(C(O)(c3ccccc3)c3ccccc3)CC2)cc1", "note": "(stereo not given) [Fexofenadine hydrochloride]", "startle response to 20-s acoustic pulses": 4}
    ]}
  ]
}
